# Data taken from PubChem BioAssay AID1347426 (Functional Genomics Laboratory (NCATS/FGL), 2020).
# The campaign covered roughly 31,000 sequences. About 1,400 (4.5%) were called active.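 Rule for the calls: active = median seed-adjusted z-score above 1 or below -1; inactive = the rest.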 Only a selection was taken, and actives are over-represented in it overall.
# Experiment: Novel Modifiers of Survival Motor Neuron (SMN) Protein: Gene Identification via Genome-wide siRNA Screen;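 note: luminescence tracks full-length SMN protein made from the SMN2 reporter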
# Conditions: HEK293T SMN2-luciferase reporter, siRNA knockdown, 72 h; actives lie on both sides
# Outline: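 siRNA screen, 10418 genes ×3 siRNAs; 1 pmol/well, lipid reverse transfection into HEK293T SMN2-luc reporter line. 72 h, 37 °C, 5% CO2; ONE-Glo readout. Data: neg-ctrl normalized, log10, MAD; hit = MAD >1.0 or < -1.0.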
row,Sequence,median seed-adjusted z-score
1,GCCUCCUACUACUUCCGUUTT against SLC6A8,-0.0673 (inactive)
2,GCAUGCUCAUGGGUUACAATT against ZNF451,0 (inactive)
3,GGAAAUGAGUGUCUGAACATT against CHMP6,-1.81 (active)
4,CCUGUACGAUGAGAUAGAATT against CYFIP2,-0.322 (inactive)
5,GGUUUUAGACCACACUAAATT against MSH3,0.428 (inactive)
6,CGAAAUACGUGGAACUCAUTT against ACE,0.0874 (inactive)
7,GCACUUAAGGAAUGACAGATT against CDY2A,0.75 (inactive)
8,CACUGACUCGGAAACUGCATT against IGF2BP3,-0.636 (inactive)
9,CGAUGCCUGUUAUAAAUUATT against RCAN3,0.544 (inactive)
10,GUACAGGCCCUACAUCAUUTT against LRP5,-1 (active)
11,CCACCAAUGUAGUCUAUCATT against PAPSS2,-0.201 (inactive)
12,GAACCAAGAUCAUUAUGCATT against DNAJC2,-0.0357 (inactive)
13,GAGUAUCUCUGAAACCUCUTT against IL1A,1.12 (active)
14,GGAAGACAGAGAAUCGAAATT against SEMA5A,-0.443 (inactive)
15,GAUUUCUAAUUAACACAAUTT against POLR1D,-0.0409 (inactive)
16,CGUCUAUGCCUAUAAAAUATT against ADORA3,0 (inactive)
17,GAAGAUUGGUGAUCUAGGATT against WNK3,-0.466 (inactive)
18,CAACAAGUGUAACGACGAUTT against SMPD3,-0.0115 (inactive)
19,GCAGUACACUACCAACAGATT against ALAS1,-1.15 (active)
20,GCUGUUAAGUAUGCCCUUATT against AKR1A1,-0.255 (inactive)
21,CGCUGAAACACGUCCAUUUTT against CHAD,0 (inactive)
22,CGAAGCUAGUGGAACAGUATT against SF3A1,-1.09 (active)

row,Sequence,median seed-adjusted z-score
1,CCAUGUCUUUCUAUCGCAATT against PLD2,-0.743 (inactive)
2,GACUUGGAGUUUCAGGCAATT against XPC,-0.564 (inactive)
3,GGAUCUCAGUCAAAGGCAUTT against CPZ,-0.0748 (inactive)
4,GGAGGUGUUUUGUUCGGAUTT against SV2C,0.183 (inactive)
5,AACUGGACCUUAAAAAGAATT against POU4F3,0 (inactive)
6,GGCAUUGCUUAAUGAUAUATT against SF3B1,-3.65 (active)
7,GCAAAUACGUGUAGACCUATT against EXOSC9,-0.00796 (inactive)
8,GCGAGUAGAUAAUAUCGAATT against MAP3K5,-0.285 (inactive)
9,CGGGAGAAGUCCUACCUGUTT against KIF19,0.342 (inactive)
10,GCGAAGUGUUCAGACCAAATT against HEATR1,-0.115 (inactive)
11,ACUGACAUUUUUCAACUCATT against ALDH1L1,0.0289 (inactive)
12,GAGCACGACUGAAAAUGUATT against PTS,-0.103 (inactive)
13,GGAUUUGCCCUGACAAAAATT against ZRANB2,0.441 (inactive)
14,AGGUUUAUGUGACCAAGCATT against KCTD8,0.0212 (inactive)
15,AAGUGACUCUAGUCGUUUATT against REM2,0.109 (inactive)
16,AAUCACAACUCCUAAAAGATT against POLR2J3,-5.42 (active)
17,CCGAAUGAGUUUGAACAUATT against ZNF48,-0.116 (inactive)
18,UGCCCGUCAUUGUCUCCAATT against KCNA7,0.394 (inactive)
19,GAGUUAGGGAAAAAGCGUATT against ANK3,0.0252 (inactive)
20,AUAUCAACUUGACCCACCATT against B3GNT7,-1.05 (active)
21,GGGUUUAUAUCGAACGCAATT against RNF144B,0.642 (inactive)
22,GAAUGAGGCAUAUCAAGCATT against TUBD1,-0.00491 (inactive)

row,Sequence,median seed-adjusted z-score
1,CCUGGAAAGUACUCUAGAATT against PGS1,1.36 (active)
2,GAGUCUAUCUUGAUAAUCUTT against PPWD1,-0.341 (inactive)
3,GAAUUUGUUCAUUAUCGUATT against UBE3A,0.0949 (inactive)
4,GGUUCGUGAAGUUCGUAAATT against UTP3,-1.08 (active)
5,GCCUGUCCUUCUCCAUUGATT against ISX,1.99 (active)
6,CCCACACUCUAGACUGAAATT against MEF2D,0.0021 (inactive)
7,GGCCUAGUGUAAUCUCCCATT against ZNF774,-0.0834 (inactive)
8,CGCCCAUUCUUCAAUGUCATT against SIAH1,1.5 (active)
9,GGACGAGAAUGGGAAGAUUTT against ARD1A,-1.05 (active)
10,GGAAGUACGUUCCAUACAATT against GALNT17,0.392 (inactive)
11,GCUGAGAUUUUCAAUAAGATT against NR1H4,-0.056 (inactive)
12,CAUCGCCUAUAUGAAAUAUTT against PLA2G10,1.07 (active)
13,ACUUUGCCUUCAAGCUCUATT against SERPINA13,-0.403 (inactive)
14,CACGAAAUCAUGCAAAUCATT against RPL17,-0.13 (inactive)
15,GCUUGACUUCAAAACUAAATT against SERPIND1,0.133 (inactive)
16,GUACCUCGUAAAUCACGAATT against NFAT5,0.106 (inactive)
17,CCCUUAAUUUUGUAACAGATT against SLC7A6,-0.0877 (inactive)
18,AGAGAUACUUCUUAAAUCATT against YAP1,-0.247 (inactive)
19,UACAUAUGCUGGACAGAAATT against SSU72,-1.64 (active)
20,CCCAAGAAAUAUUAACAUUTT against AP3S1,0.787 (inactive)
21,UGAGAUUUCGGAAUCAGAATT against TSPAN31,-1.13 (active)
22,CCGGCUACCUGAUCGUGUATT against PITPNM1,-0.203 (inactive)

row,Sequence,median seed-adjusted z-score
1,GCUUUCAUCGGCUCCAUAATT against CARM1,0.317 (inactive)
2,GAACCAGGAGAGAAUAGAATT against PDGFRL,0.0203 (inactive)
3,GGAGAUGUAUUGGUGAGAATT against CYP3A5,0.0516 (inactive)
4,CAAAUACAGUGAGGACAUUTT against GPR83,0.105 (inactive)
5,GAUACGUACUAUGACCGAATT against TGM7,0.244 (inactive)
6,CCGAUUCGGUCACCAAGUATT against MYO1F,0.103 (inactive)
7,GAGUUGUCGACACCACUUATT against PROS1,0.436 (inactive)
8,UCCAGCAAGUGGCCAAGAATT against DUPD1,-0.406 (inactive)
9,CUAUUAACAUGGUGACAGATT against EIF4A1,-1.05 (active)
10,GAUGAUUUUUGGAGACCUATT against TRPV5,0.0879 (inactive)
11,AGGACGGUGCAGUACAGAATT against ZBTB46,0.0546 (inactive)
12,GUCUUUCAGGUGUACCCAUTT against GATA1,0.371 (inactive)
13,GGGACCAUCCUGUUCUUCATT against KCNK12,1.04 (active)
14,CGUUAUUGCCUGUUUGGAATT against GUCY1A2,-0.186 (inactive)
15,CGUUCGCACAUUCCUUAUATT against KIF6,-0.0396 (inactive)
16,AGCUGAUGUUCGAGCAGUATT against ACTL6B,0.0703 (inactive)
17,GCUUGGAGGAUUUCAUGGATT against POFUT1,0 (inactive)
18,GAAAUUGACAUGUUGGAUATT against ANXA4,-0.0932 (inactive)
19,CCACGUCUAAAGUCCGAAATT against KIF3C,0.0126 (inactive)
20,GCUCAUCGUGGGUCUCCUATT against POR,0.189 (inactive)
21,GAAGUGUUAUGUAAGGAGATT against EPHX2,0 (inactive)
22,GCUCAUUGUACAUCUCAGATT against ZNF26,0 (inactive)

row,Sequence,median seed-adjusted z-score
1,GAUGAUUCAGGUAAAAUAATT against CETN3,-0.0815 (inactive)
2,GGAGCAUACAGAACGGACATT against SIPA1L3,0 (inactive)
3,CAGAGACCCUUGAUAAACUTT against PIK3AP1,0.0678 (inactive)
4,GACAUCGCAUGGUACAAGATT against NFASC,0.594 (inactive)
5,CGGAAGCAGUUCCAACUUUTT against AKAP8,-0.252 (inactive)
6,CGUGUUAGUGAAUAAAGUATT against ZNF771,0.108 (inactive)
7,CGAGAGCUCCAGAUCAUGATT against GSK3B,-0.952 (inactive)
8,GGGUAUUCUGGGCAUGAAATT against NANS,-1.54 (active)
9,CCCUAAUUCUUCGUCAUAATT against AMIGO2,-0.258 (inactive)
10,GCCUUAUUGUUACAUGGUUTT against SLC19A2,-0.679 (inactive)
11,GCCUCCAAAGGUUACAUUUTT against UBE2E1,0.888 (inactive)
12,ACUUCUACAUCAACGACAATT against ALDH4A1,0.0362 (inactive)
13,CGAGGAACUAAGACUCAAATT against GPR151,-0.263 (inactive)
14,AGACUUUGUUGUUACACUUTT against SYPL1,-0.457 (inactive)
15,GCAAAUGGGAGGUUGGAAATT against ZIK1,-0.0627 (inactive)
16,UGCUAGUCCUGGGAACAGATT against PPM1J,-0.901 (inactive)
17,ACAAUGAACUGGAUCAACATT against TBX20,0.00303 (inactive)
18,CCCAACAACUGGUAUCUUUTT against CD33,-0.355 (inactive)
19,CAGAAGUCGUAGUCAUGAATT against RBM39,-1.82 (active)
